{"source": "PubChem BioAssay AID1159580", "about": "(chemical genetic matrix, 2015)", "experiment": "chemical genetic growth profiling, strain panel (AID 1159580);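 further: tested at 20 µM; growth read once vehicle control cultures reached saturation at 30 °C; 1 = growth at the plate median or of vehicle wells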", "settings": "S. cerevisiae deletion strains, growth OD", "note": "“And” between values parts separate entries of the source, which are not always exact repeats. Equal values may be shown once. Screen size: about 5,500 compounds; about 2,000 (36%) were called active. About 18% were inconclusive and are not listed. No stated cut-off is given here; in the data, active means normalized growth mostly below about 0.91 (no sharp cut-off); inconclusive means no clear call, values can overlap the other calls; inactive means mostly above about 0.92. Some of the results follow. Some compounds were tested as several samples or in several runs, with calls that do not always agree."}
{"smiles": "O=c1cc(-c2ccccc2)oc2cc(O)cc(O)c12", "values": [{"measurement": "normalized growth", "setting": "locus YAL013W, strain DEP1, stronger effect = lower value", "value": "0.956 (inactive)"}, {"measurement": "normalized growth", "setting": "locus YAL021C, strain ccr4, stronger effect = lower value", "value": "0.968 (inactive) and 0.933 (inactive)"}, {"measurement": "normalized growth", "setting": "locus YAL026C, strain drs2, stronger effect = lower value", "value": "0.911 (inactive) and 0.786 (active)"}, {"measurement": "normalized growth", "setting": "locus YAL030W, strain snc1, stronger effect = lower value", "value": "0.943 (inactive) and 0.913 (active)"}, {"measurement": "normalized growth", "setting": "locus YBL061C, strain skt5, stronger effect = lower value", "value": "0.904 (active)"}, {"measurement": "normalized growth", "setting": "locus YBR009C, strain hhf1, stronger effect = lower value", "value": "0.915 (inactive) and 0.773 (active)"}, {"measurement": "normalized growth", "setting": "locus YBR021W, strain FUR4, stronger effect = lower value", "value": "1.01 (inactive)"}, {"measurement": "normalized growth", "setting": "locus YBR023C, strain chs3, stronger effect = lower value", "value": "1.01 (inactive) and 0.851 (active)"}, {"measurement": "normalized growth", "setting": "locus YBR171W, strain sec66, stronger effect = lower value", "value": "0.953 (inactive) and 0.858 (active)"}, {"measurement": "normalized growth", "setting": "locus YBR229C, strain ROT2, stronger effect = lower value", "value": "0.993 (inactive)"}, {"measurement": "normalized growth", "setting": "locus YBR231C, strain swc5, stronger effect = lower value", "value": "0.938 (inactive) and 0.875 (active)"}, {"measurement": "normalized growth", "setting": "locus YBR279W, strain paf1, stronger effect = lower value", "value": "0.947 (inactive) and 0.922 (active)"}, {"measurement": "normalized growth", "setting": "locus YCL011C, strain gbp2, stronger effect = lower value", "value": "0.937 (inactive) and 0.86 (active)"}, {"measurement": "normalized growth", "setting": "locus YCL016C, strain dcc1, stronger effect = lower value", "value": "1.07 (inactive) and 0.875 (active)"}, {"measurement": "normalized growth", "setting": "locus YCL029C, strain bik1, stronger effect = lower value", "value": "0.911 (inactive)"}, {"measurement": "normalized growth", "setting": "locus YCL061C, strain MRC1, stronger effect = lower value", "value": "0.951 (inactive) and 0.802 (active)"}, {"measurement": "normalized growth", "setting": "locus YCL069W, strain vba3, stronger effect = lower value", "value": "0.978 (inactive) and 0.896 (active)"}, {"measurement": "normalized growth", "setting": "locus YCR088W, strain abp1, stronger effect = lower value", "value": "0.957 (inactive) and 0.923 (inactive)"}, {"measurement": "normalized growth", "setting": "locus YDL005C, strain med2, stronger effect = lower value", "value": "0.961 (inactive) and 0.958 (inactive)"}, {"measurement": "normalized growth", "setting": "locus YDL035C, strain GPR1, stronger effect = lower value", "value": "0.919 (inactive)"}, {"measurement": "normalized growth", "setting": "locus YDL040C, strain nat1, stronger effect = lower value", "value": "1.02 (inactive) and 0.916 (active)"}, {"measurement": "normalized growth", "setting": "locus YDL074C, strain BRE1, stronger effect = lower value", "value": "0.87 (inactive)"}, {"measurement": "normalized growth", "setting": "locus YDL101C, strain DUN1, stronger effect = lower value", "value": "0.987 (inactive)"}, {"measurement": "normalized growth", "setting": "locus YDL134C, strain PPH21, stronger effect = lower value", "value": "0.954 (inactive)"}, {"measurement": "normalized growth", "setting": "locus YDL185W, strain tfp1, stronger effect = lower value", "value": "0.946 (inactive)"}, {"measurement": "normalized growth", "setting": "locus YDL192W, strain arf1, stronger effect = lower value", "value": "0.919 (inactive)"}, {"measurement": "normalized growth", "setting": "locus YDR001C, strain nth1, stronger effect = lower value", "value": "0.96 (inactive) and 0.917 (active)"}, {"measurement": "normalized growth", "setting": "locus YDR069C, strain doa4, stronger effect = lower value", "value": "0.926 (inactive) and 0.919 (inactive)"}, {"measurement": "normalized growth", "setting": "locus YDR101C, strain arx1, stronger effect = lower value", "value": "0.921 (inactive)"}, {"measurement": "normalized growth", "setting": "locus YDR137W, strain rgp1, stronger effect = lower value", "value": "0.675 (active) and 0.533 (active)"}, {"measurement": "normalized growth", "setting": "locus YDR150W, strain NUM1, stronger effect = lower value", "value": "0.973 (inactive)"}, {"measurement": "normalized growth", "setting": "locus YDR159W, strain sac3, stronger effect = lower value", "value": "0.853 (active) and 0.785 (active)"}, {"measurement": "normalized growth", "setting": "locus YDR162C, strain NBP2, stronger effect = lower value", "value": "0.92 (inactive)"}, {"measurement": "normalized growth", "setting": "locus YDR195W, strain ref2", "value": "0.986 (inactive) and 1.15 [resistant] (active)"}, {"measurement": "normalized growth", "setting": "locus YDR297W, strain sur2, stronger effect = lower value", "value": "0.946 (inactive) and 0.907 (active)"}, {"measurement": "normalized growth", "setting": "locus YDR318W, strain mcm21, stronger effect = lower value", "value": "0.902 (active)"}, {"measurement": "normalized growth", "setting": "locus YDR334W, strain swr1, stronger effect = lower value", "value": "0.954 (inactive) and 0.887 (active)"}, {"measurement": "normalized growth", "setting": "locus YDR335W, strain msn5, stronger effect = lower value", "value": "0.957 (inactive) and 0.88 (active)"}, {"measurement": "normalized growth", "setting": "locus YDR388W, stronger effect = lower value", "value": "0.914 (active)"}, {"measurement": "normalized growth", "setting": "locus YDR392W, strain spt3, stronger effect = lower value", "value": "0.595 (active) and 0.401 (active)"}, {"measurement": "normalized growth", "setting": "locus YDR502C, strain sam2, stronger effect = lower value", "value": "0.922 (inactive)"}, {"measurement": "normalized growth", "setting": "locus YEL003W, strain gim4, stronger effect = lower value", "value": "0.952 (inactive) and 0.809 (active)"}, {"measurement": "normalized growth", "setting": "locus YEL037C, strain rad23, stronger effect = lower value", "value": "0.941 (inactive) and 0.911 (active)"}, {"measurement": "normalized growth", "setting": "locus YEL061C, strain CIN8 (second series), stronger effect = lower value", "value": "0.961 (inactive) and 0.888 (active)"}, {"measurement": "normalized growth", "setting": "locus YEL061C, strain CIN8, stronger effect = lower value", "value": "0.967 (inactive)"}, {"measurement": "normalized growth", "setting": "locus YER015W, strain faa2, stronger effect = lower value", "value": "0.936 (inactive) and 0.867 (active)"}, {"measurement": "normalized growth", "setting": "locus YER016W, strain bim1, stronger effect = lower value", "value": "1.07 (inactive) and 0.92 (active)"}, {"measurement": "normalized growth", "setting": "locus YER110C, stronger effect = lower value", "value": "0.945 (inactive)"}, {"measurement": "normalized growth", "setting": "locus YER111C, strain swi4, stronger effect = lower value", "value": "0.97 (inactive) and 0.951 (inactive)"}, {"measurement": "normalized growth", "setting": "locus YER155C, strain BEM2 (second series), stronger effect = lower value", "value": "0.686 (active) and 0.499 (active)"}, {"measurement": "normalized growth", "setting": "locus YER155C, strain BEM2, stronger effect = lower value", "value": "0.969 (inactive)"}, {"measurement": "normalized growth", "setting": "locus YER167W, strain BCK2, stronger effect = lower value", "value": "0.928 (inactive)"}, {"measurement": "normalized growth", "setting": "locus YFR010W, strain ubp6, stronger effect = lower value", "value": "0.931 (inactive) and 0.919 (inactive)"}, {"measurement": "normalized growth", "setting": "locus YGL078C, strain dbp3, stronger effect = lower value", "value": "0.957 (inactive)"}, {"measurement": "normalized growth", "setting": "locus YGL086W, strain mad1, stronger effect = lower value", "value": "0.853 (active)"}, {"measurement": "normalized growth", "setting": "locus YGL167C, strain pmr1, stronger effect = lower value", "value": "0.924 (inactive) and 0.87 (active)"}, {"measurement": "normalized growth", "setting": "locus YGL173C, strain kem1, stronger effect = lower value", "value": "0.858 (active) and 0.891 (active)"}, {"measurement": "normalized growth", "setting": "locus YGL227W, strain vid30, stronger effect = lower value", "value": "0.952 (inactive) and 0.909 (active)"}, {"measurement": "normalized growth", "setting": "locus YGL240W, strain doc1, stronger effect = lower value", "value": "0.797 (active) and 0.631 (active)"}, {"measurement": "normalized growth", "setting": "locus YGL248W, strain PDE1, stronger effect = lower value", "value": "0.949 (inactive)"}, {"measurement": "normalized growth", "setting": "locus YGL253W, strain hxk2, stronger effect = lower value", "value": "0.941 (inactive) and 0.855 (active)"}, {"measurement": "normalized growth", "setting": "locus YGR078C, strain PAC10, stronger effect = lower value", "value": "0.858 (inactive)"}, {"measurement": "normalized growth", "setting": "locus YGR135W, strain pre9, stronger effect = lower value", "value": "0.879 (active)"}, {"measurement": "normalized growth", "setting": "locus YGR229C, strain SMI1, stronger effect = lower value", "value": "0.802 (active)"}, {"measurement": "normalized growth", "setting": "locus YGR252W, strain gcn5, stronger effect = lower value", "value": "0.762 (active)"}, {"measurement": "normalized growth", "setting": "locus YHR013C, strain ard1, stronger effect = lower value", "value": "1.06 (inactive) and 1.1 (inactive)"}, {"measurement": "normalized growth", "setting": "locus YHR027C, strain rpn1, stronger effect = lower value", "value": "0.95 (inactive) and 0.901 (active)"}, {"measurement": "normalized growth", "setting": "locus YHR030C, strain SLT2, stronger effect = lower value", "value": "0.967 (inactive) and 0.884 (inactive)"}, {"measurement": "normalized growth", "setting": "locus YHR079C, strain IRE1 (second series), stronger effect = lower value", "value": "0.92 (active)"}, {"measurement": "normalized growth", "setting": "locus YHR079C, strain IRE1, stronger effect = lower value", "value": "0.862 (inactive)"}, {"measurement": "normalized growth", "setting": "locus YHR094C, strain hxt1, stronger effect = lower value", "value": "0.964 (inactive)"}, {"measurement": "normalized growth", "setting": "locus YHR129C, strain ARP1, stronger effect = lower value", "value": "0.992 (inactive)"}, {"measurement": "normalized growth", "setting": "locus YHR142W, strain chs7, stronger effect = lower value", "value": "0.889 (inactive) and 0.702 (active)"}, {"measurement": "normalized growth", "setting": "locus YHR200W, strain rpn10, stronger effect = lower value", "value": "0.91 (active)"}, {"measurement": "normalized growth", "setting": "locus YIL066C, strain RNR3, stronger effect = lower value", "value": "0.959 (inactive)"}, {"measurement": "normalized growth", "setting": "locus YIL073C, strain SPO22, stronger effect = lower value", "value": "0.854 (inactive)"}, {"measurement": "normalized growth", "setting": "locus YIL125W, strain kgd1, stronger effect = lower value", "value": "0.955 (inactive)"}, {"measurement": "normalized growth", "setting": "locus YIR030C, strain dcg1, stronger effect = lower value", "value": "0.944 (inactive)"}, {"measurement": "normalized growth", "setting": "locus YJL092W, strain hpr5, stronger effect = lower value", "value": "0.954 (inactive) and 0.91 (active)"}, {"measurement": "normalized growth", "setting": "locus YJL095W, strain BCK1 (second series), stronger effect = lower value", "value": "0.942 (inactive) and 0.879 (active)"}, {"measurement": "normalized growth", "setting": "locus YJL095W, strain BCK1, stronger effect = lower value", "value": "0.825 (inactive) and 0.889 (inactive)"}, {"measurement": "normalized growth", "setting": "locus YJL115W, strain asf1, stronger effect = lower value", "value": "0.954 (inactive) and 0.904 (active)"}, {"measurement": "normalized growth", "setting": "locus YJL129C, strain trk1, stronger effect = lower value", "value": "0.816 (active) and 0.603 (active)"}, {"measurement": "normalized growth", "setting": "locus YJL134W, strain LCB3, stronger effect = lower value", "value": "0.991 (inactive)"}, {"measurement": "normalized growth", "setting": "locus YJL154C, strain vps35, stronger effect = lower value", "value": "0.97 (inactive) and 0.918 (active)"}, {"measurement": "normalized growth", "setting": "locus YJL164C, strain tpk1, stronger effect = lower value", "value": "0.909 (active) and 0.811 (active)"}, {"measurement": "normalized growth", "setting": "locus YJL166W, strain qcr8, stronger effect = lower value", "value": "0.891 (active) and 0.741 (active)"}, {"measurement": "normalized growth", "setting": "locus YJL168C, strain set2, stronger effect = lower value", "value": "0.948 (inactive)"}, {"measurement": "normalized growth", "setting": "locus YJL187C, strain SWE1 (second series), stronger effect = lower value", "value": "0.939 (inactive)"}, {"measurement": "normalized growth", "setting": "locus YJL187C, strain SWE1, stronger effect = lower value", "value": "0.952 (inactive) and 0.902 (active)"}, {"measurement": "normalized growth", "setting": "locus YJR043C, strain POL32, stronger effect = lower value", "value": "0.899 (inactive)"}, {"measurement": "normalized growth", "setting": "locus YJR066W, strain TOR1, stronger effect = lower value", "value": "0.883 (inactive)"}]}
